The source of these data is the supplement of paper PMC6555819.

The test system of the first assay is LXRa homodimer (NR concentration 270 nM). Briefly: PBM binding z-score (relative to random genomic background probes); higher = stronger binding; sequences stand for … in GC…GCGATTGACAGCGTAGAATGAAGG
A digest of the protocol: (§1)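 For binding z-scores, the reference was random background probes on custom Agilent 4×180K protein-binding microarrays. These arrays were incubated 1 h with ligand-free nuclear receptor dimers in PBS pH 7.4, 2% milk, 0.02% Triton X-100, 1 mM DTT, 0.2 mg/mL BSA and 0.4 mg/ml salmon testes DNA. Fluorescence was scanned after antibody detection of each partner (one per run) and regression-normalized.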
Turning to GCATATAGGTAATACAAGGTAAAAGTCCGATTGT, the PBM binding z-score is -0.476.
ACTCGGAGGAGAAAGGTCAGAGCTACGCCAGTGA had a PBM binding z-score of 0.746.
Regarding CCTTACTGGTCACTGACAGGTTATAGCATTTGGA, the PBM binding z-score amounted to 0.811.
Sequence ATCTCTAGGGAAAAGTTCAGTGAATCCCGAGGAT gave a PBM binding z-score of 0.405.
The sequence TCACGGAGGACACGAAGGTCAGAGCTTTCCAGAG had a PBM binding z-score of 0.259.
Consider CGTACTAGGTCAGAACAGGACAGTGAAGGATGAT, for which the PBM binding z-score turned out to be 0.203.
Consider CGAACTAGGTTAAGGACAGTGAATCTCCGCACGC, for which the PBM binding z-score is -0.213.
Still for that read-out and setting: the same measure for TCAGACAGGTGAAGGTAACTCTGGTACGCAGTCG: -0.038; for TAGCCTAGATCATGCGGGCCAGTATAGTGTCGGC: -1.04; for AATACAGGGTCATCGTAGGCAAGAGTACGCACAG: 2.1.
On the same count and under the same terms, the same measure for ATCTCTAGGTCAGACTCAGTTCAGTGAAGAACGC: 3.15; for CCAGACAGGTGAGTAGGTAACTCAGCCTCGATTA: 0.0547; for TCTGCTAGCTCAGTTGGTCAGCTAACGAGCTGCC: -1.01.
Same read-out and setting: the same measure for CTACCAAGGTGAACAAGCTCGTTGATTACTATTC: -0.188; for CCGATTGGGGCAGAAAGGTTACCATACCATCCGG: -0.352.
ATATGTAGATTACATCCGGGTCATTCAGGCTATG: the PBM binding z-score amounted to 0.625.
Still for that read-out and setting: the same measure for CCTCGGAGGACATAAGGTCAGAGCTGTCCGCTTT: 0.959.
On the same count and under the same terms, the same measure for TCTTGTAGATCAAGCTGGTTAAGAAAGCCTGAGT: -0.611.
In the case of AGAATGAGTTTAAGATCAGGGAAACAGAATACAT, the PBM binding z-score was -0.102.
ATACCAAGGTGATCGTGAGGTCGTTGAGACTAAC: the PBM binding z-score stood at 0.536.
Still for that read-out and setting: the same measure for GCTCGGAGGACATGGTCAGAGCTTTGTCCGTAGA: -0.873; for CCGAGTAGGTTATGGGGCATACAGGCAACGGTGA: -0.0431.
The same measure, in the same setting: the same measure for CGTCCAAGGTCAAAGGTCAGTTAAGAGATGACGG: 4.02; for CTAGCAAGGTGAACAAGGTCGTTGATTACTATTC: -0.0996; for ACAGACAGGTGATGATGGTAACTCAGGCTATCAT: -0.0719.
The same measure, in the same setting: the same measure for CAAACTAGGTCACAGAGGTCCAAGTCCGTGCGTA: 0.422.
As for TAGCCTTGGTCATGCGGGCCAGTATAGTGTCGGC, the PBM binding z-score is -0.986.
Take CCAGACAGGTGAATGGTAACTCAGTCTGGTACGC: the PBM binding z-score was -0.271.
The sequence GCTGATAGGTCAACTGATGGTCAGCTAAAGCTCG yielded a PBM binding z-score of 0.669.
For the sequence AGAACGAGGGCCCGCTGAGTTGATAGCAGAGTAG, the PBM binding z-score is -0.871.
Same read-out and setting: the same measure for ATATGTAGGTTACGGGTCATTCAGGTTGGTTCGC: 2.11; for CCTCCAAGGTCAATGCTAGGTCAGTGAAAGCATT: 2.29; for CCTCGGAGGAAAGAAGGTCAGAGCTGTCCGCTTT: -0.152.
Same read-out and setting: the same measure for ACTACCAGGCCAAGGGTCACTCAAGATTAGTCCG: 0.63; for CCGACTGGGGCATAAGGTTAGCATAAGCCAGCCC: -0.738; for TCTTGTAGATCAAAGGTTAAGATAGCCGAAGCCT: 0.243.
On the same count and under the same terms, the same measure for ACTATTTGGTCAGCTGAGGTCACACACAATTCGG: 2.98; for CGTTAAAGTTCAACTAAGGTAACGTAAAGCACGC: 4.48.
For AGTCAATGTTCACTAGGTAACGTAAGATTCAGCT, the PBM binding z-score was -0.143.
The same measure, in the same setting: the same measure for AGTCAAAGTTCACTAGTTAACGTAAGATTCAGCT: 2.97.

Another assay relates to LXRb:RXRa (NR concentration 270 nM, RXRa partner concentration 90 nM). The description is as above. A digest of the protocol:
as §1
In the case of GCATATAGGTAATACAAGGTAAAAGTCCGATTGT, the PBM binding z-score is -0.189.
ACTCGGAGGAGAAAGGTCAGAGCTACGCCAGTGA gave a PBM binding z-score of 2.72.
The sequence CCTTACTGGTCACTGACAGGTTATAGCATTTGGA had a PBM binding z-score of 0.822.
In turn, ATCTCTAGGGAAAAGTTCAGTGAATCCCGAGGAT yielded a PBM binding z-score of 0.302.
On the same count and under the same terms, the same measure for TCACGGAGGACACGAAGGTCAGAGCTTTCCAGAG: 0.963.
CGTACTAGGTCAGAACAGGACAGTGAAGGATGAT: the PBM binding z-score amounted to 0.274.
As to CGAACTAGGTTAAGGACAGTGAATCTCCGCACGC, the PBM binding z-score is -0.172.
The same measure, in the same setting: the same measure for TCAGACAGGTGAAGGTAACTCTGGTACGCAGTCG: 1.46.
Still for that read-out and setting: the same measure for TAGCCTAGATCATGCGGGCCAGTATAGTGTCGGC: -1.36; for AATACAGGGTCATCGTAGGCAAGAGTACGCACAG: 4.59.
In turn, ATCTCTAGGTCAGACTCAGTTCAGTGAAGAACGC had a PBM binding z-score of 2.13.
Still for that read-out and setting: the same measure for CCAGACAGGTGAGTAGGTAACTCAGCCTCGATTA: -0.023.
With TCTGCTAGCTCAGTTGGTCAGCTAACGAGCTGCC, the PBM binding z-score is -1.04.
Take CTACCAAGGTGAACAAGCTCGTTGATTACTATTC: the PBM binding z-score amounted to 0.479.
On the same count and under the same terms, the same measure for CCGATTGGGGCAGAAAGGTTACCATACCATCCGG: 1.09.
On the same count and under the same terms, the same measure for ATATGTAGATTACATCCGGGTCATTCAGGCTATG: 1.99; for CCTCGGAGGACATAAGGTCAGAGCTGTCCGCTTT: 1.75.
The sequence TCTTGTAGATCAAGCTGGTTAAGAAAGCCTGAGT came in with a PBM binding z-score of 0.0138.
Take AGAATGAGTTTAAGATCAGGGAAACAGAATACAT: the PBM binding z-score was -0.0907.
Sequence ATACCAAGGTGATCGTGAGGTCGTTGAGACTAAC had a PBM binding z-score of 0.968.
On the same count and under the same terms, the same measure for GCTCGGAGGACATGGTCAGAGCTTTGTCCGTAGA: -1.01.
For CCGAGTAGGTTATGGGGCATACAGGCAACGGTGA, the PBM binding z-score amounted to 0.599.
As for CGTCCAAGGTCAAAGGTCAGTTAAGAGATGACGG, the PBM binding z-score is 6.65.
Same read-out and setting: the same measure for CTAGCAAGGTGAACAAGGTCGTTGATTACTATTC: 1.45; for ACAGACAGGTGATGATGGTAACTCAGGCTATCAT: -0.166.
Same read-out and setting: the same measure for CAAACTAGGTCACAGAGGTCCAAGTCCGTGCGTA: 2.32.
On the same count and under the same terms, the same measure for TAGCCTTGGTCATGCGGGCCAGTATAGTGTCGGC: -1.09.
For the sequence CCAGACAGGTGAATGGTAACTCAGTCTGGTACGC, the PBM binding z-score was -0.246.
Sequence GCTGATAGGTCAACTGATGGTCAGCTAAAGCTCG gave a PBM binding z-score of 3.53.
For the sequence AGAACGAGGGCCCGCTGAGTTGATAGCAGAGTAG, the PBM binding z-score was -1.53.
Same read-out and setting: the same measure for ATATGTAGGTTACGGGTCATTCAGGTTGGTTCGC: 3.61.
The same measure, in the same setting: the same measure for CCTCCAAGGTCAATGCTAGGTCAGTGAAAGCATT: 4.51; for CCTCGGAGGAAAGAAGGTCAGAGCTGTCCGCTTT: 0.92.
ACTACCAGGCCAAGGGTCACTCAAGATTAGTCCG came in with a PBM binding z-score of 3.41.
Same read-out and setting: the same measure for CCGACTGGGGCATAAGGTTAGCATAAGCCAGCCC: -0.254.
With TCTTGTAGATCAAAGGTTAAGATAGCCGAAGCCT, the PBM binding z-score is 2.23.
Still for that read-out and setting: the same measure for ACTATTTGGTCAGCTGAGGTCACACACAATTCGG: 3.81.
Same read-out and setting: the same measure for CGTTAAAGTTCAACTAAGGTAACGTAAAGCACGC: 4.01.
Same read-out and setting: the same measure for AGTCAATGTTCACTAGGTAACGTAAGATTCAGCT: -0.121; for AGTCAAAGTTCACTAGTTAACGTAAGATTCAGCT: 2.92.
